For 55 compounds, cytotoxicity call results are on record in the antibiotic and cytotoxicity screens of Wong et al. (2023).

Among all 39,000 compounds or so, about 1,500 (3.8%) were called active. Only a selection was taken, and actives are over-represented in it overall.

The test relates to HSkMC (human skeletal muscle cells). Description: cytotoxicity call (relative viability < 0.9). The settings on record: 10 µM.
As for `CO[C@H]1CN(C)C(=O)c2cc(NS(=O)(=O)CC(F)(F)F)ccc2OC[C@@H](C)N(Cc2ccccn2)C[C@H]1C`, the cytotoxicity call is “inactive”.

For `C[C@@H]1CCCCO[C@H](CN(C)S(=O)(=O)c2ccc(F)cc2)[C@@H](C)CN([C@H](C)CO)C(=O)c2cc(NC(=O)Nc3ccc(C(F)(F)F)cc3)ccc2O1`, the cytotoxicity call is “inactive”.

For the compound `COc1cc2c(cc1OC)CN(C[C@H]1C[C@H](c3ccccc3)O[C@H](c3ccc(NC(=O)CCCCCCC(=O)NO)cc3)O1)CC2`, the cytotoxicity call is “active”.

Consider `O=C(O)c1ccc(N2CCCS2(=O)=O)cc1`, for which the cytotoxicity call is “inactive”.

Turning to `CCc1nc(C(N)=O)c(Nc2ccc(N3CCC(N4CCN(C)CC4)CC3)c(OC)c2)nc1NC1CCOCC1`, the cytotoxicity call is “inactive”.

As to `C[C@H](CO)N1C[C@H](C)[C@@H](CN(C)S(=O)(=O)c2cccs2)Oc2c(NC(=O)c3cnccn3)cccc2C1=O`, the cytotoxicity call was “inactive”.

On to `O=C(N[C@H]1CC=CC[C@H](CC(=O)N(CCO)Cc2ccccc2)C(=O)N[C@@H](Cc2ccccc2)COC1=O)OCC1c2ccccc2-c2ccccc21`, for which the cytotoxicity call was “active”.

On to `C[C@H]1CCCCO[C@@H](CN(C)Cc2ccc(C(F)(F)F)cc2)[C@@H](C)CN([C@@H](C)CO)C(=O)c2cc(NC(=O)Nc3ccc(C(F)(F)F)cc3)ccc2O1`, for which the cytotoxicity call is “active”.

As for `CC1(C)[C@H](C(N)=O)CC[C@@]1(C)C(=O)O`, the cytotoxicity call was “inactive”.

As for `CCN1CCO[C@@]2(O)C=CC(=O)C=C12`, the cytotoxicity call is “inactive”.

On to `COC1=C(OC)C(=O)C(C/C=C(\C)CC/C=C(\C)CC/C=C(\C)CC/C=C(\C)CC/C=C(\C)CC/C=C(\C)CC/C=C(\C)CC/C=C(\C)CC/C=C(\C)CCC=C(C)C)=C(C)C1=O`, for which the cytotoxicity call was “inactive”.

Consider `C[C@@H]1CN([C@@H](C)CO)C(=O)Cc2cc(NS(=O)(=O)c3ccccc3)ccc2O[C@@H]1CN(C)Cc1ccncc1`, for which the cytotoxicity call is “inactive”.

Regarding `N#C[C@H]1NCc2cnnn2Cc2ccccc21`, the cytotoxicity call was “inactive”.

As to `C[C@@H]1CCCCO[C@@H](CN(C)C(=O)Nc2cccc3ccccc23)[C@H](C)CN([C@@H](C)CO)C(=O)c2cc(NS(=O)(=O)c3ccc(Cl)cc3)ccc2O1`, the cytotoxicity call was “inactive”.

In the case of `CO/N=[N+](\[O-])NC(C)C`, the cytotoxicity call is “inactive”.

As for `COc1ccc(-c2cnc3c(c2)C(=O)N([C@@H](C)CO)C[C@@H](C)[C@@H](CN(C)C(=O)Cc2cccnc2)O3)cc1`, the cytotoxicity call is “inactive”.

As for `C[C@@H]1CN([C@@H](C)CO)S(=O)(=O)c2ccc(Br)cc2O[C@H]1CN(C)C(=O)c1ccncc1`, the cytotoxicity call was “inactive”.

For `C[C@H](CO)N1C[C@H](C)[C@H](CN(C)Cc2ccc(C(=O)O)cc2)OCCCC[C@H](C)Oc2ccc(NC(=O)Nc3ccccc3)cc2C1=O`, the cytotoxicity call is “inactive”.

For `COc1ccc(S(=O)(=O)N(C)C[C@@H]2OCCCC[C@@H](C)Oc3ccc(NC(=O)c4ccccc4)cc3C(=O)N([C@H](C)CO)C[C@H]2C)cc1`, the cytotoxicity call was “inactive”.

Take `COc1cc2nc(N3CCN(C(=O)C4CCCO4)CC3)nc(N)c2cc1OC.Cl` (stereo not given): the cytotoxicity call is “inactive”.

In the case of `Cc1noc(C)c1S(=O)(=O)N(C)C[C@H]1Oc2ccc(NC(=O)Cn3cnnn3)cc2CC(=O)N([C@@H](C)CO)C[C@@H]1C`, the cytotoxicity call is “inactive”.

In the case of `C[C@@H]1CCCCO[C@H](CN(C)C(=O)Nc2ccc3c(c2)OCO3)[C@@H](C)CN([C@@H](C)CO)C(=O)c2cc(NC(=O)CCC(F)(F)F)ccc2O1`, the cytotoxicity call is “inactive”.

Take `C[C@H](CO)N1C[C@H](C)[C@H](CN(C)Cc2ccc(Cl)c(Cl)c2)Oc2ccc(NC(=O)NC3CCCCC3)cc2CC1=O`: the cytotoxicity call was “inactive”.

In the case of `C[C@H]1CN([C@@H](C)CO)C(=O)Cc2cc(NC(=O)Nc3ccc4c(c3)OCO4)ccc2O[C@H]1CN(C)Cc1ccc(Cl)c(Cl)c1`, the cytotoxicity call is “active”.

Regarding `C[C@@H]1CN([C@H](C)CO)C(=O)c2cc(NC(=O)Nc3ccc(C(F)(F)F)cc3)ccc2O[C@@H](C)CCCCO[C@@H]1CN(C)C(=O)NC1CCCCC1`, the cytotoxicity call was “inactive”.

As for `C[C@H]1CN([C@@H](C)CO)C(=O)c2cc(NC(=O)Cc3cn(C)c4ccccc34)ccc2O[C@H]1CN(C)Cc1ccc(-c2ccccc2)cc1`, the cytotoxicity call is “inactive”.

As to `COc1ccc(S(=O)(=O)Nc2ccc3c(c2)C(=O)N([C@H](C)CO)C[C@@H](C)[C@H](CN(C)Cc2ccc(Cl)c(Cl)c2)OCCCC[C@H](C)O3)cc1`, the cytotoxicity call is “active”.

For `CCCCCCOC(=O)/N=C(/N)c1ccc(NCc2nc3cc(C(=O)N(CCC(=O)OCC)c4ccccn4)ccc3n2C)cc1`, the cytotoxicity call is “active”.

As for `CC1(C)CNCC(=O)NC1`, the cytotoxicity call was “inactive”.

For `C[C@H](CO)N1C[C@H](C)[C@H](CN(C)Cc2ccc(Cl)c(Cl)c2)Oc2ccc(NC(=O)Cn3cnnn3)cc2C1=O`, the cytotoxicity call is “inactive”.

In the case of `COc1ccc(NC(=O)N(C)C[C@H]2OCCCC[C@@H](C)Oc3ccc(NC(=O)CCC(F)(F)F)cc3C(=O)N([C@H](C)CO)C[C@H]2C)cc1`, the cytotoxicity call was “inactive”.

With `C[C@H]1CN([C@@H](C)CO)C(=O)c2cccc(NS(=O)(=O)c3ccc(Cl)cc3)c2O[C@@H]1CN(C)Cc1ccc(-c2ccccc2)cc1`, the cytotoxicity call is “inactive”.

Turning to `C[C@H](CO)N1C[C@H](C)[C@@H](CN(C)Cc2ccc(Oc3ccccc3)cc2)Oc2c(NC(=O)Nc3ccccc3)cccc2C1=O`, the cytotoxicity call is “active”.

Regarding `Cc1ccc(S(=O)(=O)N(C)C[C@H]2Oc3ncc(C#CCC(C)C)cc3C(=O)N([C@@H](C)CO)C[C@H]2C)cc1`, the cytotoxicity call is “inactive”.

As for `COc1ccc(CN(C)C[C@@H]2Oc3ccc(NC(=O)Nc4cccc5ccccc45)cc3CC(=O)N([C@H](C)CO)C[C@@H]2C)cc1`, the cytotoxicity call was “inactive”.

For `Cc1ccc(S(=O)(=O)N(C)C[C@H]2Oc3ccc(NC(=O)Cn4cnnn4)cc3CC(=O)N([C@H](C)CO)C[C@@H]2C)cc1`, the cytotoxicity call was “inactive”.

As to `C[C@@H]1CN([C@H](C)CO)C(=O)c2cccc(NC(=O)c3ccc(-c4nccs4)cc3)c2O[C@@H]1CN(C)C(=O)Nc1ccc(C(F)(F)F)cc1`, the cytotoxicity call is “active”.

For `C[C@H]1CN([C@@H](C)CO)C(=O)c2c(c3ccccc3n2C)-c2ccccc2CO[C@@H]1CN(C)Cc1ccc(-c2ccccc2)cc1`, the cytotoxicity call was “inactive”.

With `C[C@H]1CN([C@@H](C)CO)C(=O)Cc2cc(NC(=O)c3ccncc3)ccc2O[C@H]1CN(C)Cc1ccc(-c2ccccc2)cc1`, the cytotoxicity call was “inactive”.

`C[C@@H]1CN([C@@H](C)CO)C(=O)Cc2cc(NC(=O)Nc3ccc(C(F)(F)F)cc3)ccc2O[C@@H]1CN(C)C(=O)Nc1ccccc1`: the cytotoxicity call was “active”.

Take `COc1ccccc1CNC(=O)C[C@H]1C[C@@H]2c3cc(NC(=O)c4cccnc4)ccc3O[C@@H]2[C@H](CO)O1`: the cytotoxicity call is “inactive”.

With `C[C@@H]1CN([C@H](C)CO)C(=O)c2cc(NS(C)(=O)=O)ccc2O[C@@H](C)CCCCO[C@H]1CN(C)S(=O)(=O)c1cccs1`, the cytotoxicity call was “inactive”.

On to `COc1ccc(NC(=O)Nc2cccc3c2O[C@@H](CN(C)Cc2ccc(Oc4ccccc4)cc2)[C@H](C)CN([C@H](C)CO)C3=O)cc1`, for which the cytotoxicity call was “inactive”.

On to `CC(C)(C)C(=O)Nc1ccccc1F`, for which the cytotoxicity call was “inactive”.

Turning to `NCC1(c2cccs2)CCCC1`, the cytotoxicity call is “inactive”.

With `C[C@@H]1CCCCO[C@H](CN(C)Cc2ccc(C(F)(F)F)cc2)[C@@H](C)CN([C@H](C)CO)C(=O)c2cc(NC(=O)Nc3ccccc3)ccc2O1`, the cytotoxicity call was “inactive”.

`C[C@H](CO)N1C[C@H](C)[C@@H](CN(C)Cc2ccc(-c3ccccc3)cc2)Oc2c(NC(=O)c3nc4ccccc4s3)cccc2C1=O`: the cytotoxicity call was “inactive”.

In the case of `C[C@@H]1CCCCO[C@@H](CN(C)S(=O)(=O)c2ccc(Cl)cc2)[C@H](C)CN([C@@H](C)CO)C(=O)c2cc(NC(=O)Nc3cccc4ccccc34)ccc2O1`, the cytotoxicity call was “inactive”.

In the case of `CCCC#Cc1ccc2c(c1)O[C@@H](CN(C)Cc1ccc3c(c1)OCO3)[C@@H](C)CN([C@@H](C)CO)S2(=O)=O`, the cytotoxicity call is “inactive”.

With `CC(C)NC(=O)N(C)C[C@@H]1Oc2ccc(NC(=O)Cc3ccccc3)cc2C(=O)N([C@@H](C)CO)C[C@H]1C`, the cytotoxicity call was “inactive”.

Turning to `COc1ccc(cc1)CN1CC[C@]2(CC1)CN([C@H](CO)c1[nH]c3cc(ccc3c12)OC)C(=O)Nc1ccc(cc1)F`, the cytotoxicity call is “inactive”.

Consider `C[C@H]1CN([C@@H](C)CO)C(=O)c2cc(NC(=O)Nc3ccccc3)ccc2O[C@H]1CN(C)C(=O)Nc1ccc(C(F)(F)F)cc1`, for which the cytotoxicity call was “inactive”.

In the case of `CC(C)C[N+]1(C)Cc2ccccc2C1`, the cytotoxicity call is “inactive”.

Turning to `Cc1ccc(S(=O)(=O)Nc2ccc3c(c2)CC(=O)N([C@H](C)CO)C[C@H](C)[C@H](CN(C)Cc2ccc(Cl)c(Cl)c2)O3)cc1`, the cytotoxicity call was “active”.

Turning to `CC(C)[C@H]1C(=O)N[C@@H](CCCNC(=N)N)C(=O)NCC(=O)N[C@@H](CC(=O)O)C(=O)N[C@H](Cc2ccccc2)C(=O)N1C`, the cytotoxicity call is “inactive”.
